Assay results: PubChem BioAssay AID1117319 (Southern Research Institute, 2015)
Values joined by “and” are separate entries in the source; they are usually repeats but may differ in a detail not shown here. Identical values can stand only once. Among all 260,000 compounds or so, about 1,500 (0.58%) were called active. Roughly 5% stayed inconclusive and do not appear here.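 How the source made its calls: active means inhibition above a set limit at one or more doses, reproduced on every date tested; inconclusive means results disagree between test dates, or hit never tested in dose response; inactive means the rest.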 Not all results are given here. Entries with a potency or affinity are not part of this list.

These compounds were tested against Virion infectivity factor (Human immunodeficiency virus type 1 group M subtype B (isolate BH10)) + Virion infectivity factor (Human immunodeficiency virus type 1 group M subtype B (isolate BRU/LAI)) + Virion infectivity factor (Human immunodeficiency virus type 1 group M subtype B (isolate PCV12)) + Virion infectivity factor (Human immunodeficiency virus type 1 group M subtype B (isolate HXB2)) + DNA dC->dU-editing enzyme APOBEC-3G (Homo sapiens) (UniProt P69720+P69721+P69722+P69723+Q9HC16) (assay: HIV-1 Vif–A3G interaction blockers – biochemical, TR-FRET, GST-Vif 1-94, biotin-A3G peptide, dose response retest, primary screen (AID 1117319;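 further: Vif residues 1-94 fused to GST binding biotinylated APOBEC3G peptide 110-148; 0% = full assay without inhibitor and 100% = GST in place of GST-Vif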)). Conditions: TR-FRET GST-Vif / biotin-A3G peptide binding; stronger effect = higher value.

inhibition, inactive:
CCOC(=O)Cc1ncccc1C(=O)Nc1ccc(Oc2ccccc2)cc1 -1.5%
COc1ccc(C(=O)NCc2nnc(SCC(=O)Nc3nc4ccc(C)cc4s3)o2)cc1OC 9%
COc1ccc(C(=O)NCc2nnc(SCC(=O)Nc3nc4ccccc4s3)o2)cc1OC 0.33%
Cc1ccc(CSc2nc3ccncc3n2CC(=O)Nc2cc(C)cc(C)c2)cc1 -48.6%
Cc1sc2ncnc(SCC(=O)NC(=O)NCc3ccco3)c2c1C -3.92%
Cc1sc2ncnc(NCc3ccco3)c2c1C 23.1%
COc1ccc2c(c1)CC(C1(O)C(=O)N(C)c3ccccc31)C2=O (configuration not stated) -5.17%
CC(=O)c1ccc(NC(=O)Nc2ccc3c(c2)nc(C)n3C)cc1 11.4%
Cc1ccc(NC(=O)Nc2ccc3c(c2)nc(C)n3C)cc1 66.9%
COc1ccc(NC(=O)CN(C)C(=O)CSc2nc3ccccc3s2)cc1 -0.85%
Cc1ccc(-n2nc3c(c2NC(=O)c2ccc(Br)o2)CSC3)c(C)c1 17%
Cc1ccccc1-n1nc2c(c1NC(=O)c1ccc(Br)o1)CSC2 17.6%
COc1ccc(NC(=O)COC(=O)c2ccc(S(=O)(=O)N3CC(C)CC(C)C3)cc2)cc1OC (configuration not stated) 0.85%
CC(=O)Nc1ccc(S(=O)(=O)Nc2nc3ccccc3nc2Nc2ccc(S(N)(=O)=O)cc2)cc1 23.8%
CC(=O)Nc1ccc(Nc2nc3ccccc3nc2NS(=O)(=O)c2ccccc2)cc1 17.2%
CC(=O)Nc1ccc(S(=O)(=O)Nc2nc3ccccc3nc2Nc2cccc(O)c2)cc1 6.78%
CC(=O)Nc1ccc(S(=O)(=O)Nc2nc3ccccc3nc2Nc2ccc(O)cc2)cc1 -3.02%
Cc1ccc(NC(=O)CS(=O)(=O)c2c[nH]c3ccccc23)c(C)c1 -0.62%
COCCNC(=S)N/N=C(\C)CCc1ccc2c(c1)OCO2 3.32%
Cc1cc(C(=O)NNC(=O)/C=C/c2ccccc2Cl)c(C)o1 -12.6%
COc1ccc(/C=C/C(=O)NNC(=O)c2cc(C)oc2C)cc1 1.71%
COc1cccc(NC(=S)NC(=O)/C=C/c2ccco2)c1 28.1%
Cc1ccc(O)c(NC(=S)NC(=O)/C=C/c2ccco2)c1 -4.52%
O=C(/C=C/c1ccco1)Nc1ccccc1C(=O)Nc1cccc(C(=O)O)c1 30.8%
CC(=O)c1ccc(NC(=S)NC(=O)/C=C/c2ccco2)cc1 9.46%
Cc1cc(NC(=O)/C=C/c2ccco2)ccc1NC(=O)c1ccccc1 11.7%
O=C(/C=C/c1ccco1)NC(=S)Nc1ccccc1 10.3%
COc1cc(OC)cc(C(=O)NCC(=O)OCc2nc3ccccc3s2)c1 5.21%
COC(=O)C(NC(=O)c1ccccc1)(Nc1cc(C)cc(C)n1)C(F)(F)F (configuration not stated) -5.13%
COc1ccc(CN2C(=O)C(CC(=O)NCCCCc3ccccc3)CC(C(=O)N(C(C)C)C(C)C)=C2C)cc1 (configuration not stated) 6.93%
CN(Cc1ccccc1)C(=O)CCC(=O)N(C)Cc1ccccc1 0.41%
C=CCNc1nc2c(c(=O)[nH]c(=O)n2C)n1Cc1cccc(C)c1 -3.73%
CCN(CC)CCOC(=O)c1ccc(NC(=O)COc2cc(=O)n(CC)c3ccccc23)cc1 3.06% and 4.99%
COCCCN1C(=O)c2ccc(C(=O)NCc3ccco3)cc2C1=O 1.46%
CC(C)C(=O)N1CCN(c2ccccc2NC(=S)NC(=O)/C=C/c2ccco2)CC1 4.53%
O=C(/C=C/c1ccco1)NC(=S)Nc1cc(C(F)(F)F)ccc1N1CCOCC1 31.6%
CS(=O)(=O)N(CCC#N)Cc1ccco1 0.4%
CS(=O)(=O)N(CCC#N)Cc1ccc(C=O)o1 -8.77%
CS(=O)(=O)N(CCC#N)Cc1ccc(/C=C2\C(=O)Nc3ccccc32)o1 -11%
Cc1ccc(Sc2ccc(/C=C3/C(=O)NN(c4ccccc4)C3=O)o2)cc1 22.1%
COc1cc2c(cc1OC)CN(C(=O)c1cc3ccccc3oc1=O)CC2 1.51%
Cc1ccc(S(=O)(=O)N2CCC[C@H]2C(=O)OCCN2C(=O)c3ccccc3C2=O)cc1 -7.91%
COC(=O)CN(C(=S)Nc1ccccc1)C1CC(=O)N(c2ccc(OC)cc2)C1=O (configuration not stated) -1.92%
Cc1cccc(NC(=O)C2CC(=O)NC(Nc3nc4ccccc4s3)=N2)c1 (configuration not stated) 11.6%
O=C(COc1ccccc1)N1CCN(C(=O)c2cccs2)CC1 17.7%
C=CCc1cc(/C=C/c2nc(O)c([N+](=O)[O-])c(=O)[nH]2)cc(OC)c1O 15%
Cc1cccc(NC(=S)NC(=O)C(c2ccccc2)c2ccccc2)n1 -6.56%
CCOc1ccc2noc3c2c1C(=O)c1ccccc1-3 31.7%
CCOC(=O)c1c(C)oc2c1C(=O)c1ccccc1C2=O 6.8%
Cc1ccccc1NC(=O)CN1C(=O)S/C(=C\c2cccn2-c2cccc(C(=O)O)c2)C1=O 31.2%
CN1C(=O)S/C(=C/c2cccn2-c2cccc(C(=O)O)c2)C1=O 6.22%
Cc1ccc(NC(=O)CN2C(=O)S/C(=C\c3cccn3-c3cccc(C(=O)O)c3)C2=O)cc1C -0.87%
Cc1cccc(C)c1NC(=O)CN1C(=O)S/C(=C\c2cccn2-c2cccc(C(=O)O)c2)C1=O 6.97%
Cc1ccc(OCC(=O)N2CCOCC2)cc1C -10.7%
CCCOc1ccc(N2C(=O)CC(N3CCN(CCN=CC4=C(O)CC(C)(C)CC4=O)CC3)C2=O)cc1 (configuration not stated) 8.53%
CCOC(=O)C1CCN(C(=O)C2CCN(S(=O)(=O)c3cccc4nsnc34)CC2)CC1 -1.01%
COc1cc(C(=O)Oc2ccccc2N)cc(OC)c1OC -1.18%
